Data: article PMC7862700, “An all-to-all approach to the identification of sequence-specific readers for epigenetic DNA modifications on cytosine”

Legend:
Assay in all cases: DAPPL (digital affinity profiling via proximity ligation, sequencing); 10 mM Tris-HCl pH 7.5, 50 mM NaCl, 1 mM DTT, 4% glycerol, room temperature, 30 min; GST-TFs on glutathione beads, 16-mer random dsDNA library, 0.1% formaldehyde crosslink after washing; high values mean tight binding
[1] = molecular target: T1, FLI1 (Homo sapiens, UniProt Q01543 1-452); conditions: protein: recombinant; tags: N-terminal GST; dsDNA, one strand shown
T1 sequence: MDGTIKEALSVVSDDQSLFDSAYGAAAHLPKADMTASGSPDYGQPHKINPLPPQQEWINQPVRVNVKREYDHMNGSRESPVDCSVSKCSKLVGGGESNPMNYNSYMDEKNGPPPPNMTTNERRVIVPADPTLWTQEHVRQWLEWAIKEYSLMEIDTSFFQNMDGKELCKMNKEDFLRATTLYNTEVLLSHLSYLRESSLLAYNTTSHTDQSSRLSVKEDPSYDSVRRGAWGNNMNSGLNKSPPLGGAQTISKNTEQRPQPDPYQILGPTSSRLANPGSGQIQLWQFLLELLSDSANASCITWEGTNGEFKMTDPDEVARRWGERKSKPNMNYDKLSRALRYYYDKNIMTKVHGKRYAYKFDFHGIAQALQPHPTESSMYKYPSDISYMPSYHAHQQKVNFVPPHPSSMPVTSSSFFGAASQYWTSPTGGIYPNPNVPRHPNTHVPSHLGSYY
Summary of the method: (§1)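 A tag-only sample was pooled with DNA-barcoded human transcription factors that had been expressed in yeast as GST fusions and captured on glutathione beads. The pools were incubated for 30 min at room temperature with 200 nmole of a random double-stranded 16-mer DNA library in Tris/NaCl/DTT/glycerol buffer, then washed, crosslinked with 0.1% formaldehyde, proximity-ligated (BsaI/T4 ligase, 1 h, 37 °C), PCR-amplified and sequenced on an Illumina NextSeq500. Binding signal is each hexamer's read frequency for a factor divided by its frequency for the tag-only sample.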

[2] = molecular target: T2, ELK1 (Homo sapiens, UniProt P19419 1-428); conditions: protein: recombinant; tags: N-terminal GST; dsDNA, one strand shown
T2 sequence: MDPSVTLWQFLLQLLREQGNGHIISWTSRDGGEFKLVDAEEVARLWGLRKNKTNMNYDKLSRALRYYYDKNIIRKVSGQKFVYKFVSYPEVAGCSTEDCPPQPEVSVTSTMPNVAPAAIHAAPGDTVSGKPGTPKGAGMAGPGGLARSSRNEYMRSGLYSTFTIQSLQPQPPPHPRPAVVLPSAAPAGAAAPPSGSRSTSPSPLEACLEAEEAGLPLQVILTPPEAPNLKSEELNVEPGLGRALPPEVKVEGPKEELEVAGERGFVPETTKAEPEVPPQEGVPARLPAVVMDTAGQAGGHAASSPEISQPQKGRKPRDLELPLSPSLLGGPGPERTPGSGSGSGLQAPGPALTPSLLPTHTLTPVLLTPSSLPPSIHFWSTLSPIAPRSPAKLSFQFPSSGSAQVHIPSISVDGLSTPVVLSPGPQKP
Summary of the method: as §1

[3] = molecular target: T3, GABPA (Homo sapiens, UniProt Q06546 1-454); conditions: protein: recombinant; tags: N-terminal GST; dsDNA, one strand shown
T3 sequence: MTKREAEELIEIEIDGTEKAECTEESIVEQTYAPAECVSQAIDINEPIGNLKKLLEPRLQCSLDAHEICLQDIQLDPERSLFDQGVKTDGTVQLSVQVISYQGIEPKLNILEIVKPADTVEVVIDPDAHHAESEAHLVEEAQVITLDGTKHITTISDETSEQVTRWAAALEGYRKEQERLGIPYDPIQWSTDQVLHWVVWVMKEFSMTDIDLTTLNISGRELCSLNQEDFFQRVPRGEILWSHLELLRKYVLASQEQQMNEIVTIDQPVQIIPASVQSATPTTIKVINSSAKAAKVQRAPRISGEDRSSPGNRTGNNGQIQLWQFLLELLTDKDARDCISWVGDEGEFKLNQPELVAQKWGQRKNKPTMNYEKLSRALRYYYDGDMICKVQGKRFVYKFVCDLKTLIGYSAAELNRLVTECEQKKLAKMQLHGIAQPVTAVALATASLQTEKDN
Summary of the method: as §1

[4] = molecular target: T4, ERG (Homo sapiens, UniProt P11308 1-479); conditions: protein: recombinant; tags: N-terminal GST; dsDNA, one strand shown
T4 sequence: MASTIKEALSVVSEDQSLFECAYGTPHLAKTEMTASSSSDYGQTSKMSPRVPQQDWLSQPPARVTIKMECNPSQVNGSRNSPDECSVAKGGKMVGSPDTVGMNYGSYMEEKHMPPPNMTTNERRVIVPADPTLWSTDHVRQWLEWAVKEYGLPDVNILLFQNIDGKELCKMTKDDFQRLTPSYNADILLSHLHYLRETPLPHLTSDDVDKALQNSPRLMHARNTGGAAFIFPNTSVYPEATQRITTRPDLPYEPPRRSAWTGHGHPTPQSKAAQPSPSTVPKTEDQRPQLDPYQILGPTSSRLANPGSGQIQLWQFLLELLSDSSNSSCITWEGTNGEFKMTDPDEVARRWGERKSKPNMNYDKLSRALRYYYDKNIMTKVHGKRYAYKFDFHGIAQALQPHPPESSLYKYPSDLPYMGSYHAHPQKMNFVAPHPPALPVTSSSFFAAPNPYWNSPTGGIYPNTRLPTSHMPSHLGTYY
Summary of the method: as §1

[5] = molecular target: ELF1 (Homo sapiens, UniProt P32519 1-619); conditions: protein: recombinant; tags: N-terminal GST; dsDNA, one strand shown
Summary of the method: as §1

[6] = molecular target: T5, EHF (Homo sapiens, UniProt Q9NZC4 1-300); conditions: protein: recombinant; tags: N-terminal GST; dsDNA, one strand shown
T5 sequence: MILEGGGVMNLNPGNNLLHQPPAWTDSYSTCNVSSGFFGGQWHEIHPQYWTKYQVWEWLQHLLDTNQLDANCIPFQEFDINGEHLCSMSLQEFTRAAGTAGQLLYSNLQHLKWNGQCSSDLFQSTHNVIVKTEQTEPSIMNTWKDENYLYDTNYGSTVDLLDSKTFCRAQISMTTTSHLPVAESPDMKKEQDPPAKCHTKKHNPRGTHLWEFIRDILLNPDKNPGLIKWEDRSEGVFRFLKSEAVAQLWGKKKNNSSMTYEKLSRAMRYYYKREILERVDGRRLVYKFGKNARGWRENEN
Summary of the method: as §1

[7] = molecular target: SPI1 (Homo sapiens, UniProt P17947 1-270); conditions: protein: recombinant; tags: N-terminal GST; dsDNA, one strand shown
Summary of the method: as §1

[8] = molecular target: SPIB (Homo sapiens, UniProt Q01892 1-262); conditions: protein: recombinant; tags: N-terminal GST; dsDNA, one strand shown
Summary of the method: as §1

[9] = molecular target: T6, ELK3 (Homo sapiens, UniProt P41970 1-407); conditions: protein: recombinant; tags: N-terminal GST; dsDNA, one strand shown
T6 sequence: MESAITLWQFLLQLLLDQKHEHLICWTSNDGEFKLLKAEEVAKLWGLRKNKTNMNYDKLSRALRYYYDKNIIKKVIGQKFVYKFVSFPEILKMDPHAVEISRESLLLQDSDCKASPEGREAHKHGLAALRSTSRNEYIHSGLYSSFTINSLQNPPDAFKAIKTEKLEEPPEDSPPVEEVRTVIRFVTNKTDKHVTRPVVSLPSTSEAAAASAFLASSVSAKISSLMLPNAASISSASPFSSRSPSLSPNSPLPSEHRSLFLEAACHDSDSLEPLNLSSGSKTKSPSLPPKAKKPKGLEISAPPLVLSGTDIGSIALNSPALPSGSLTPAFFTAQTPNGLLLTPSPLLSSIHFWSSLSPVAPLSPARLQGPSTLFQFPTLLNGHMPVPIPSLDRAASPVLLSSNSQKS
Summary of the method: as §1

[10] = molecular target: ETV5 (Homo sapiens, UniProt P41161 1-510); conditions: protein: recombinant; tags: N-terminal GST; dsDNA, one strand shown
Summary of the method: as §1

[11] = molecular target: HSF1 (Homo sapiens, UniProt Q00613 1-529); conditions: protein: recombinant; tags: N-terminal GST; chain copies: 3; dsDNA, one strand shown
Summary of the method: as §1

[12] = molecular target: T7, SPIC (Homo sapiens, UniProt Q8N5J4 1-248); conditions: protein: recombinant; tags: N-terminal GST; dsDNA, one strand shown
T7 sequence: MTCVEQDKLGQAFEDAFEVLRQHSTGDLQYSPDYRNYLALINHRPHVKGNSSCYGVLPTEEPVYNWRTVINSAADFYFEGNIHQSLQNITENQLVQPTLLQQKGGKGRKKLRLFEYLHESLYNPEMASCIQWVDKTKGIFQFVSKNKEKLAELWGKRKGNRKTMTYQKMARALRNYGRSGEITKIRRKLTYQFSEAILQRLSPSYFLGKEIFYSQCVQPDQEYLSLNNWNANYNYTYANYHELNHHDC
Summary of the method: as §1

[13] = molecular target: T8, ETV2 (Homo sapiens, UniProt O00321 1-342); conditions: protein: recombinant; tags: N-terminal GST; dsDNA, one strand shown
T8 sequence: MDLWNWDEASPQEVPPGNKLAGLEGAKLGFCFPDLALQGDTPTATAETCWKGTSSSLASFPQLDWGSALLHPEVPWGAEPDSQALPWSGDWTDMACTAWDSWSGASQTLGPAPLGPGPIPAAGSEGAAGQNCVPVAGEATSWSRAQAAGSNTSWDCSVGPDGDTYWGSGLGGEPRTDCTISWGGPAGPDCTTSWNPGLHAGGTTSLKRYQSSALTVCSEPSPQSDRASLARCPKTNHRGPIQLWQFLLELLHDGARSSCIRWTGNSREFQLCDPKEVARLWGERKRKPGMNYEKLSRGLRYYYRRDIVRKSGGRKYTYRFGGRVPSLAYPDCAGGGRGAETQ
Summary of the method: as §1

[14] = molecular target: CRX (Homo sapiens, UniProt O43186 1-299); conditions: protein: recombinant; tags: N-terminal GST; dsDNA, one strand shown
Summary of the method: as §1

Sequence of ELF1 (P32519 whole entry): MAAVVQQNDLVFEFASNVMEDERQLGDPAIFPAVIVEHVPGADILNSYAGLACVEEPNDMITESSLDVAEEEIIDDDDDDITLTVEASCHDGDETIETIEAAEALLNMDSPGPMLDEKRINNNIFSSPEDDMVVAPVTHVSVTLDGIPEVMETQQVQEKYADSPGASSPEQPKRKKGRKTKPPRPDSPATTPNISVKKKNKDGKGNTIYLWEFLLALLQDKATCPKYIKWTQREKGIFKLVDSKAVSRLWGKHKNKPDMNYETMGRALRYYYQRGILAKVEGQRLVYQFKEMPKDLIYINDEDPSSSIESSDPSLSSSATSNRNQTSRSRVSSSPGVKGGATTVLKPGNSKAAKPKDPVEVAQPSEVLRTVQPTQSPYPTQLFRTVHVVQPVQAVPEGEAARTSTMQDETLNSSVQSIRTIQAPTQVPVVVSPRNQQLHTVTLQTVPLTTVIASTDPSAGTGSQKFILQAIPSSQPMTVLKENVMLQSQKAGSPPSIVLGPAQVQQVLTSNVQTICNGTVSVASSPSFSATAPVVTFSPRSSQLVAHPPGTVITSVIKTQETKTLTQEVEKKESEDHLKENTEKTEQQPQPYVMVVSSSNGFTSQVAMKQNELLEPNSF
Sequence of SPIB (Q01892 whole entry): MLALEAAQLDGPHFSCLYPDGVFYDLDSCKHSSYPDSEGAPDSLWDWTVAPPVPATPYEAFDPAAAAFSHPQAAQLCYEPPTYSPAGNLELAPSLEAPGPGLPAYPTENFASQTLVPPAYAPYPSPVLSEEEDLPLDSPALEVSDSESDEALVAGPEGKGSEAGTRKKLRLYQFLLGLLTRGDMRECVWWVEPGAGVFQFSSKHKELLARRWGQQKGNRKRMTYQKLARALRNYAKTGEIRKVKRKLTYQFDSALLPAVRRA
Sequence of ETV5 (P41161 whole entry): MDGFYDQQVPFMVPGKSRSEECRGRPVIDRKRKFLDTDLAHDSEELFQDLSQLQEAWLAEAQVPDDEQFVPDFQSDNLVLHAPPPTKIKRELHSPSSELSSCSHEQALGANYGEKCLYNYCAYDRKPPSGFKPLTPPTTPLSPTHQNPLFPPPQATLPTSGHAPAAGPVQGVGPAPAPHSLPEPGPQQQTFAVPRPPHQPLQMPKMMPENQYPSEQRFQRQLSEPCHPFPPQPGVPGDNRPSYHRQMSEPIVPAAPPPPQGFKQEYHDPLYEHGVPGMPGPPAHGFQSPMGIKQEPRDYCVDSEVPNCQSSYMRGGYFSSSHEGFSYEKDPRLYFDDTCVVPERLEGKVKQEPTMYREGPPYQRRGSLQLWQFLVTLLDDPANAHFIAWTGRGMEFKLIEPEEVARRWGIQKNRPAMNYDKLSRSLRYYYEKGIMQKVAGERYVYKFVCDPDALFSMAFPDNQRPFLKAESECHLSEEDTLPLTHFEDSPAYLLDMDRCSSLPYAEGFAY
Sequence of CRX (O43186 whole entry): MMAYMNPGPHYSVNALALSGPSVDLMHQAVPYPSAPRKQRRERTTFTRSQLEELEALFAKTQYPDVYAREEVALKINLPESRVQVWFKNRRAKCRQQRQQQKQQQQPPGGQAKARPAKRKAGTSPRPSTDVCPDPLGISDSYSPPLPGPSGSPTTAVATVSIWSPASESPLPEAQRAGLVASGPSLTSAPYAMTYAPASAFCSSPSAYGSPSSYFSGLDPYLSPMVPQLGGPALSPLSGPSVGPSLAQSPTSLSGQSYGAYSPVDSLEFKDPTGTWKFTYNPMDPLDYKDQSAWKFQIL
Sequence of HSF1 (Q00613 whole entry): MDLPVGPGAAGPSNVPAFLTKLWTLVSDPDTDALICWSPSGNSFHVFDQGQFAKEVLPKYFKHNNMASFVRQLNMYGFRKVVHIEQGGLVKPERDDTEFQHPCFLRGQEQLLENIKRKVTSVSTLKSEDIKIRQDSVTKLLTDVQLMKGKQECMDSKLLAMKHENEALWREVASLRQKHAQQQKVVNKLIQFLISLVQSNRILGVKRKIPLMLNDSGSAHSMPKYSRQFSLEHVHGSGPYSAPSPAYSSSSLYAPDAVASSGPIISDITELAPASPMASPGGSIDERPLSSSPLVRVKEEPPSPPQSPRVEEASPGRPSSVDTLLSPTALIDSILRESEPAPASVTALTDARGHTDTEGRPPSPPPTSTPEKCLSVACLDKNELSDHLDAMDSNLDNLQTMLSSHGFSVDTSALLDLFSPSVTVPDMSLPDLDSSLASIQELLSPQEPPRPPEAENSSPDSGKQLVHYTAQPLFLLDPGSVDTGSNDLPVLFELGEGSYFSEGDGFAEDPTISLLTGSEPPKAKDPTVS

TACTAG
binding signal [1]: 1.09 fold enrichment (6-mer frequency, TF over GST control) | binding signal [2]: 1.09 fold enrichment (6-mer frequency, TF over GST control) | binding signal [3]: 1.07 fold enrichment (6-mer frequency, TF over GST control) | binding signal [4]: 1.06 fold enrichment (6-mer frequency, TF over GST control) | binding signal [5]: 1.11 fold enrichment (6-mer frequency, TF over GST control) | binding signal [6]: 1.09 fold enrichment (6-mer frequency, TF over GST control) | binding signal [7]: 1 fold enrichment (6-mer frequency, TF over GST control) | binding signal [8]: 1 fold enrichment (6-mer frequency, TF over GST control) | binding signal [9]: 1.05 fold enrichment (6-mer frequency, TF over GST control) | binding signal [10]: 1.05 fold enrichment (6-mer frequency, TF over GST control) | binding signal [11]: 1.81 fold enrichment (6-mer frequency, TF over GST control) | binding signal [12]: 1.02 fold enrichment (6-mer frequency, TF over GST control) | binding signal [13]: 1.17 fold enrichment (6-mer frequency, TF over GST control) | binding signal [14]: 1.3 fold enrichment (6-mer frequency, TF over GST control)
